This passage reports binding signal results from article PMC13541613, “GHT-SELEX demonstrates unexpectedly high intrinsic sequence specificity and complex DNA binding of many human transcription factors”.

In one assay the target is ZNF721 full-length (Homo sapiens, UniProt Q8TF20-2 1-923). In words: HT-SELEX; 20 mM HEPES pH 7, 140 mM KCl, 5 mM NaCl, 1 mM K2HPO4, 2 mM MgSO4, 100 uM EGTA, ZnSO4, 0.1% Tween20; room temperature, 1 h; high values mean tight binding. Conditions: protein: ivt; tags: eGFP (N-terminal); dsDNA, one strand shown. In short, it runs like this: (§1)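 Bead-immobilised tagged transcription factor (full-length or DNA-binding-domain fragment), made in HEK293 lysate or cell-free extract, was incubated with a randomized 40-base DNA library. Binding was for 1 h at room temperature in HEPES/KCl low-stringency buffer with Tween20. After washing and heat elution, bound DNA was PCR-amplified over successive cycles and Illumina-sequenced (~3 million 60 bp reads per sample). Binding signal is a relative k-mer count in selected reads; higher means tighter binding.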

The target of the next assay is ZNF721 DBD2 (Homo sapiens, UniProt Q8TF20-2 395-923). The description is as above. To be noted: protein: ivt; tags: eGFP (N-terminal); dsDNA, one strand shown. The method, boiled down: as §1
ZNF721 DBD2, sequence (Q8TF20 383-911): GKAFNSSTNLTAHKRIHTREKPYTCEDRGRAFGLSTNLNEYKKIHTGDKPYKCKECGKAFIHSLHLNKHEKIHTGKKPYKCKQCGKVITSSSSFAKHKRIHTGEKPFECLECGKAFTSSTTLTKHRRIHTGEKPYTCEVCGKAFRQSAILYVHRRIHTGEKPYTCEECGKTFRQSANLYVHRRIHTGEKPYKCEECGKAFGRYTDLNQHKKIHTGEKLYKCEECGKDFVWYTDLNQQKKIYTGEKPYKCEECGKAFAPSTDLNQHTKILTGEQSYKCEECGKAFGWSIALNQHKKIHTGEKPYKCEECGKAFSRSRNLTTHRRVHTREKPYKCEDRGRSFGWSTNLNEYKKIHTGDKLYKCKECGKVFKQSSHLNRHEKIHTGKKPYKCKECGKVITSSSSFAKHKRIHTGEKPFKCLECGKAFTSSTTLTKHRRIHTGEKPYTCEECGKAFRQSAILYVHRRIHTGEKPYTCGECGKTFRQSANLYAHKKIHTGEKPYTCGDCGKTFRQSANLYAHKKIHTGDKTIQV

ZNF721 full-length, sequence (Q8TF20 other isoform, or with tags, fused parts or gaps): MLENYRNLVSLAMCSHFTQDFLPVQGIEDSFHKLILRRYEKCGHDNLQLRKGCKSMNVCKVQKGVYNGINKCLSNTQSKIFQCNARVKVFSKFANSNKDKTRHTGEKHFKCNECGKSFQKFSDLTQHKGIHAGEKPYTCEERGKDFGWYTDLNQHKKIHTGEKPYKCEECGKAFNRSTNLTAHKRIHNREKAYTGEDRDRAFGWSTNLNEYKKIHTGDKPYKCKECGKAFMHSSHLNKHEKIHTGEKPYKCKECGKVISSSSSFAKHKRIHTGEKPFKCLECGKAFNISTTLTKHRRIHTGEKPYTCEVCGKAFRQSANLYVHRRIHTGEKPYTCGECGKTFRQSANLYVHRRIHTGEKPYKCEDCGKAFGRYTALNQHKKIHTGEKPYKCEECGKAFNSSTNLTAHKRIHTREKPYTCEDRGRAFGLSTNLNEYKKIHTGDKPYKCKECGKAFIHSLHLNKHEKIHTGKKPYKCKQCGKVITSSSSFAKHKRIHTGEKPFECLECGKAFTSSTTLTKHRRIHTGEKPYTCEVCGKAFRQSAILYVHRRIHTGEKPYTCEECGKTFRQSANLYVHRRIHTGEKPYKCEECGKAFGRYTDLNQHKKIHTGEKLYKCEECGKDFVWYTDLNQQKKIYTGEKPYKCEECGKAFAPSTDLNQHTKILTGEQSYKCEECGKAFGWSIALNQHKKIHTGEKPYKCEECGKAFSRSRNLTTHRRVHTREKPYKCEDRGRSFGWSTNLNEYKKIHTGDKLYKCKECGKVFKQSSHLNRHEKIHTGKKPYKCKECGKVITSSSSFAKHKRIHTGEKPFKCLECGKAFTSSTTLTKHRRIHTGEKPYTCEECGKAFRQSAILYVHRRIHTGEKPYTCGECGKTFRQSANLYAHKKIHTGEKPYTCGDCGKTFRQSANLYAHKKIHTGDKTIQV

As for AAACAGCGTT, the binding signal came out at 0.388 relative 10-mer count with ZNF721 full-length and 0.648 relative 10-mer count with ZNF721 DBD2.

Take ATAAAAACAG: the binding signal with ZNF721 full-length came to 0.11 relative 10-mer count; with ZNF721 DBD2 it was 0.148 relative 10-mer count.

Regarding AAACAGGGTT, the binding signal was 0.271 relative 10-mer count in the assay with ZNF721 full-length and 0.368 relative 10-mer count with ZNF721 DBD2.

Regarding ACGCTGTTTC, the binding signal with ZNF721 full-length was 0.13 relative 10-mer count; with ZNF721 DBD2, 0.199 relative 10-mer count.

For CAAAACAGCG, the results for the binding signal with ZNF721 full-length and with ZNF721 DBD2 were 0.142 relative 10-mer count and 0.176 relative 10-mer count, respectively.

As to AAGCAGTGTC, the binding signal with ZNF721 full-length came to 0.13 relative 10-mer count; with ZNF721 DBD2, 0.151 relative 10-mer count.

For the sequence AAAACAGTGT, the binding signal amounted to 0.495 relative 10-mer count with ZNF721 full-length and 0.712 relative 10-mer count in the assay with ZNF721 DBD2.

In the case of AAAACAGCAT, the binding signal is 0.921 relative 10-mer count in the assay with ZNF721 full-length and 1 relative 10-mer count with ZNF721 DBD2.

Take AAGAAAACAG: the binding signal was 0.177 relative 10-mer count with ZNF721 full-length and 0.222 relative 10-mer count in the assay with ZNF721 DBD2.

With ACAGAGTACC, the binding signal worked out at 0.123 relative 10-mer count with ZNF721 full-length and 0.152 relative 10-mer count with ZNF721 DBD2.

In the case of CAAAAAACAG, the binding signal was 0.386 relative 10-mer count with ZNF721 full-length and 0.495 relative 10-mer count in the assay with ZNF721 DBD2.

Turning to AAAAACAGGG, the binding signal was 0.283 relative 10-mer count in the assay with ZNF721 full-length and 0.337 relative 10-mer count with ZNF721 DBD2.

As to AAAAAACAGA, the results for the binding signal with ZNF721 full-length and with ZNF721 DBD2 were 0.261 relative 10-mer count and 0.219 relative 10-mer count, respectively.

On to ACAGTGTTGC, for which the binding signal in the assay with ZNF721 full-length amounted to 0.13 relative 10-mer count; with ZNF721 DBD2, 0.341 relative 10-mer count.

For the sequence CTGTTTTTTA, the binding signal was found to be 0.204 relative 10-mer count with ZNF721 full-length and 0.282 relative 10-mer count with ZNF721 DBD2.

As to AGAAAACAGC, the binding signal with ZNF721 full-length amounted to 0.251 relative 10-mer count; with ZNF721 DBD2 it was 0.322 relative 10-mer count.

As for AAAACAGCGT, the binding signal with ZNF721 full-length was determined as 0.759 relative 10-mer count; with ZNF721 DBD2, 0.975 relative 10-mer count.

As to AAACGAACAG, the results for the binding signal with ZNF721 full-length and with ZNF721 DBD2 were 0.126 relative 10-mer count and 0.0771 relative 10-mer count, respectively.

Turning to AAACAAACAG, the binding signal was 0.143 relative 10-mer count with ZNF721 full-length and 0.0858 relative 10-mer count in the assay with ZNF721 DBD2.

On to AAAAGCAGCG, for which the figures for the binding signal with ZNF721 full-length and with ZNF721 DBD2 were 0.276 relative 10-mer count and 0.326 relative 10-mer count, respectively.

With CACAAAACAG, the binding signal with ZNF721 full-length came out at 0.147 relative 10-mer count; with ZNF721 DBD2, 0.156 relative 10-mer count.

Take AACACTGCTT: the binding signal in the assay with ZNF721 full-length was determined as 0.388 relative 10-mer count; with ZNF721 DBD2, 0.495 relative 10-mer count.

CCAAAAACAG: the binding signal in the assay with ZNF721 full-length came to 0.108 relative 10-mer count; with ZNF721 DBD2, 0.144 relative 10-mer count.

Turning to CAGTGTTACC, the binding signal turned out to be 0.128 relative 10-mer count in the assay with ZNF721 full-length and 0.259 relative 10-mer count with ZNF721 DBD2.

For ACTGTTTTTC, the binding signal was 0.135 relative 10-mer count with ZNF721 full-length and 0.17 relative 10-mer count with ZNF721 DBD2.

On to AAACAGCAGC, for which the binding signal in the assay with ZNF721 full-length is 0.122 relative 10-mer count; in the assay with ZNF721 DBD2, 0.135 relative 10-mer count.

On to AAAACAGGGT, for which the binding signal in the assay with ZNF721 full-length worked out at 0.391 relative 10-mer count; with ZNF721 DBD2 it was 0.506 relative 10-mer count.

Turning to AAGCAGTGTA, the binding signal with ZNF721 full-length was 0.142 relative 10-mer count; in the assay with ZNF721 DBD2 it was 0.18 relative 10-mer count.

Regarding AAACAGGGTA, the binding signal was 0.175 relative 10-mer count with ZNF721 full-length and 0.22 relative 10-mer count with ZNF721 DBD2.

Take TAAAACAGCA: the binding signal amounted to 0.152 relative 10-mer count in the assay with ZNF721 full-length and 0.177 relative 10-mer count with ZNF721 DBD2.

On to AAAACAGAGT, for which the binding signal is 0.236 relative 10-mer count with ZNF721 full-length and 0.279 relative 10-mer count with ZNF721 DBD2.

AAACACTGCT: the binding signal was 0.109 relative 10-mer count with ZNF721 full-length and 0.18 relative 10-mer count in the assay with ZNF721 DBD2.

Consider AAAAACAGTG, for which the binding signal came out at 0.406 relative 10-mer count with ZNF721 full-length and 0.517 relative 10-mer count with ZNF721 DBD2.

On to AAAACAGCAC, for which the binding signal with ZNF721 full-length was 0.279 relative 10-mer count; in the assay with ZNF721 DBD2, 0.306 relative 10-mer count.

Consider CAAAAACAGC, for which the binding signal in the assay with ZNF721 full-length worked out at 0.163 relative 10-mer count; in the assay with ZNF721 DBD2, 0.251 relative 10-mer count.

With AAAAAACAGG, the binding signal in the assay with ZNF721 full-length was 0.278 relative 10-mer count; with ZNF721 DBD2 it was 0.289 relative 10-mer count.

As to CAGTGTTGCC, the binding signal was 0.253 relative 10-mer count with ZNF721 full-length and 0.686 relative 10-mer count in the assay with ZNF721 DBD2.

As for AAAGGAACAG, the binding signal came to 0.113 relative 10-mer count with ZNF721 full-length and 0.0545 relative 10-mer count with ZNF721 DBD2.

As to GCAACACTGC, the binding signal with ZNF721 full-length came to 0.135 relative 10-mer count; with ZNF721 DBD2, 0.238 relative 10-mer count.

Take GAAACGCTGC: the results for the binding signal with ZNF721 full-length and with ZNF721 DBD2 were 0.102 relative 10-mer count and 0.169 relative 10-mer count, respectively.

On to CAAAGCAGTG, for which the binding signal was 0.119 relative 10-mer count with ZNF721 full-length and 0.198 relative 10-mer count in the assay with ZNF721 DBD2.

Consider AAACAGTGTC, for which the values for the binding signal with ZNF721 full-length and in the assay with ZNF721 DBD2 were 0.116 relative 10-mer count and 0.209 relative 10-mer count, respectively.

On to AACAAAACAG, for which the values for the binding signal with ZNF721 full-length and with ZNF721 DBD2 were 0.206 relative 10-mer count and 0.223 relative 10-mer count, respectively.
